Results reported in PubChem BioAssay (Tox21).
Several values for one entry are separate records, joined by “and”; a condition that tells them apart may be missing. Identical values can stand only once. Records with an inconclusive call do not appear. Activity calls are given as the source filed them. Unless noted, calls follow the shape of the full dose curve.

What was measured:
[1] = Nuclear factor erythroid 2-related factor 2/antioxidant responsive element (Nrf2/ARE) small molecule agonists: luciferase reporter gene qHTS assay in human keratinocytes (AID 1919969); also: nearly all actives have a fitted effect of over 35% in size; also: potency is read from the fitted curve at half-maximal effect
[2] = biological target: Gonadotropin-releasing hormone receptor (Homo sapiens) (UniProt P30968); test: Human gonadotropin-releasing hormone receptor (GnRHR) small molecule agonists, calcium flux assay in GnRHR-HEK293 cells (AID 1920063); also: nearly all actives have a fitted effect of over 35% in size; also: potency is read from the fitted curve at half-maximal effect
Chain of Gonadotropin-releasing hormone receptor (Homo sapiens) (P30968 whole entry, looked up): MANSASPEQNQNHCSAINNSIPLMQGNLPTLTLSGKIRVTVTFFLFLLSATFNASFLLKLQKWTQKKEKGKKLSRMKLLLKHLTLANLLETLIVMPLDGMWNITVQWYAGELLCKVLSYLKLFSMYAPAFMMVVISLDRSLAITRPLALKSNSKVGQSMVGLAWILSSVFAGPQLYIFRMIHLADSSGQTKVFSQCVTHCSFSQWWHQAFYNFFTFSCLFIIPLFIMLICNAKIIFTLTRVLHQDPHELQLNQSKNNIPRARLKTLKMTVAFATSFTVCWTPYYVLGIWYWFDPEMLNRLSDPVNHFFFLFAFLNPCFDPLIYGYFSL
Procedure, shortened: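 HEK293 cells stably expressing human GnRHR were dye-loaded for 1 h at 37 C. Compound was added in agonist mode and fluorescence (Ex/Em 480/540) recorded kinetically for 3 min. Fifteen concentrations, triplicates.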

[3] = biological target: KiSS-1 receptor (Homo sapiens) (UniProt Q969F8); test: Human kisspeptin (KISS1R) small molecule agonists, calcium flux assay in KISS1R-HEK293 cells (AID 1920064; active = well fitted activation curve with a large enough effect in the repeat runs)
Chain of KiSS-1 receptor (Homo sapiens) (Q969F8 whole entry, looked up): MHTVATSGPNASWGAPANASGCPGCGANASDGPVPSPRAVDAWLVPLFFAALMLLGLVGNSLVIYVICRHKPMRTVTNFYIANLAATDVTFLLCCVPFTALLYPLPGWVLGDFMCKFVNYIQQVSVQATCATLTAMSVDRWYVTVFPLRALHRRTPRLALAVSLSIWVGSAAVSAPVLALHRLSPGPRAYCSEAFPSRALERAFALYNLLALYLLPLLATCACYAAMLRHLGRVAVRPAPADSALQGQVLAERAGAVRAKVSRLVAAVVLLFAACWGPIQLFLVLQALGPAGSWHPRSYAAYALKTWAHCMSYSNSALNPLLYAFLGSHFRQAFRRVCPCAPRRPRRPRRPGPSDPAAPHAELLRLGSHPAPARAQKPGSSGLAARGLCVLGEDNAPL
Procedure, shortened: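 HEK293 cells stably expressing human KISS1R were loaded with calcium dye for 1 h at 37 C, then given compound; fluorescence (Ex/Em 480/540) was read kinetically for 3 min. Fifteen concentrations, triplicate.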

[4] = G protein-coupled receptor (GPCR) small molecule agonists, calcium flux assay: HEK293 wild type cell line counter screen (AID 1920065); also: potency is read from the fitted curve at half-maximal effect
Procedure, shortened: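 Wild-type HEK293 cells plated 18 h, loaded with calcium dye 1 h at 37 C, then compounds added in agonist mode (ATP as positive control). Kinetic fluorescence Ex/Em 480/540 recorded 3 min at 1 sec intervals; 15 concentrations, triplicate.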

[5] = p53 small molecule agonists, cell-based qHTS assay with human liver microsomes: qHTS cell viability counter screen (AID 1963579); also: nearly all actives have a fitted effect of over 45% in size; also: potency is read from the fitted curve at half-maximal effect
Procedure, shortened: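 Luminescent CellTiter-Glo read-out, 30 min at room temperature, gauged cytotoxicity in p53RE-bla cells exposed 16 h at 37 C to DMSO-dissolved compounds with metabolic activation by human liver microsomes and NADPH, each 0.5 mg/mL final.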

[6] = p53 small molecule agonists, cell-based qHTS assay with rat liver microsomes: qHTS cell viability counter screen (AID 1963580); also: nearly all actives have a fitted effect of over 45% in size; also: potency is read from the fitted curve at half-maximal effect
Procedure, shortened: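 p53RE-bla HCT-116 cells (4,000/well) rested 5 h at 37 C, then given Tox21 compounds in DMSO with rat liver microsomes (0.5 mg/mL final) plus NADPH (0.5 mg/mL final) for 16 h at 37 C. Viability read by CellTiter-Glo luminescence after 30 min at room temperature.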

[7] = p53 small molecule agonists, cell-based qHTS assay: qHTS cell viability counter screen (AID 1963581); also: nearly all actives have a fitted effect of over 45% in size; also: potency is read from the fitted curve at half-maximal effect
Procedure, shortened: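 p53RE-bla HCT-116 cells, compounds added 5 h after plating and incubated 16 h at 37 C. Cytotoxicity measured in the same wells as intracellular ATP by CellTiter-Glo luminescence after 30 min at room temperature.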

[8] = biological target: 5-hydroxytryptamine receptor 2A (Homo sapiens) (UniProt P28223); test: 5-hydroxytryptamine receptor 2A (HTR2A) small molecule antagonists, cell-based qHTS assay (AID 1963586); also: nearly all actives have a fitted effect of over 45% in size
Chain of 5-hydroxytryptamine receptor 2A (Homo sapiens) (P28223 whole entry, looked up): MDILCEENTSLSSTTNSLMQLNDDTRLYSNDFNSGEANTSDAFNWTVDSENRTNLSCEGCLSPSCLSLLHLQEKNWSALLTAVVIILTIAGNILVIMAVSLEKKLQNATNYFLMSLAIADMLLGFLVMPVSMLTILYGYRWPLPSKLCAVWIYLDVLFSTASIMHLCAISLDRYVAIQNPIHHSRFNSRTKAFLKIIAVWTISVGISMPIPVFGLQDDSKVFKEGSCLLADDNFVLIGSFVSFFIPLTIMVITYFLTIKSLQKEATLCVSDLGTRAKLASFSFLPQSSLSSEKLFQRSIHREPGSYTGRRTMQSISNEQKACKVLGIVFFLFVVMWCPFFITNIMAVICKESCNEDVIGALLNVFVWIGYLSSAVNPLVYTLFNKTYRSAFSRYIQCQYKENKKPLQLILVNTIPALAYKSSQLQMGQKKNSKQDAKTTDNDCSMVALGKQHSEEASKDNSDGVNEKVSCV
Procedure, shortened: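 Antagonist-mode intracellular calcium assay: DOI (4 nM) added after 5 min compound pre-incubation at room temperature to dye-loaded HTR2A-CHO cells. Fluorescence followed for 3 min, sampled every second.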

[9] = biological target: 5-hydroxytryptamine receptor 2A (Homo sapiens) (UniProt P28223); test: 5-hydroxytryptamine receptor 2A (HTR2A) small molecule agonists, cell-based qHTS assay (AID 1963587); also: nearly all actives have a fitted effect of over 30% in size
Procedure, shortened: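 HTR2A-CHO cells, plated 18 h at 37 C/5% CO2, dye-loaded 1 h at 37 C; compounds in DMSO added by pin tool (agonist mode). Intracellular calcium flux read as kinetic fluorescence on FDSS over 2 min at 1 s intervals.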

[10] = biological target: Muscarinic acetylcholine receptor M1 (Homo sapiens) (UniProt P11229); test: Cholinergic receptor muscarinic 1 (CHRM1) small molecule agonists, cell-based qHTS assay (AID 1963589); also: nearly all actives have a fitted effect of over 35% in size; also: potency is read from the fitted curve at half-maximal effect
Chain of Muscarinic acetylcholine receptor M1 (Homo sapiens) (P11229 whole entry, looked up): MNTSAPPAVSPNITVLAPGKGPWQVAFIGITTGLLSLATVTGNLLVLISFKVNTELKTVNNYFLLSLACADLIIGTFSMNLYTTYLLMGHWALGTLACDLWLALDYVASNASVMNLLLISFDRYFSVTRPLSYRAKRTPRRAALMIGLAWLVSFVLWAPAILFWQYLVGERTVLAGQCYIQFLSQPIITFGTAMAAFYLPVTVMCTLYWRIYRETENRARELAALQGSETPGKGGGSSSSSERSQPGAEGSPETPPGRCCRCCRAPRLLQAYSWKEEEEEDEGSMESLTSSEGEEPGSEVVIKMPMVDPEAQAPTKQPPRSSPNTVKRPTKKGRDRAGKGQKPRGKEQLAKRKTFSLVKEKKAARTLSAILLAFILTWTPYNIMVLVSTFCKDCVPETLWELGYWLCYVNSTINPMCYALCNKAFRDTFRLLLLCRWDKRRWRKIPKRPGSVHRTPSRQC
Procedure, shortened: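 CHO cells stably expressing human CHRM1 were loaded with calcium dye for 1 h at 37 C, then compound was added in agonist mode. Intracellular calcium fluorescence was followed kinetically at 1 s intervals. Fifteen concentrations were tested in three independent runs.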

[11] = cAMP Responsive Elements (CRE) small molecule agonists, cell-based qHTS assay (AID 1963590)
Procedure, shortened: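 CRE-bla HEK 293T cells, 2,000/well in DMEM with 10% dialyzed FBS and 25 mM HEPES, pre-incubated 18 h at 37 C, then exposed to compound 3 h at 37 C. Beta-lactamase reporter read with LiveBLAzer B/G FRET substrate after 2 h at room temperature.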

[12] = cAMP Responsive Elements (CRE) small molecule antagonists, cell-based qHTS assay (AID 1963591; active = well fitted inhibition curve with a large enough effect in the signal ratio in the repeat runs, not every such curve was filed as active; the % refers to the signal ratio; also: potency is read from the fitted curve at half-maximal effect)
Procedure, shortened: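 CRE-bla HEK293T cells plated 18 h, then given compound plus NKH477 at 0.25 uM final for 3 h at 37C. Beta-lactamase reporter read with LiveBLAzer B/G FRET substrate after 2 h at room temperature.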

[13] = biological target: Beta-2 adrenergic receptor (Homo sapiens) (UniProt P07550); test: Adrenergic beta2 receptor (ADRB2) small molecule antagonists, cell-based qHTS assay (AID 1963592); also: nearly all actives have a fitted effect of over 50% in size; also: potency is read from the fitted curve at half-maximal effect
Chain of Beta-2 adrenergic receptor (Homo sapiens) (P07550 whole entry, looked up): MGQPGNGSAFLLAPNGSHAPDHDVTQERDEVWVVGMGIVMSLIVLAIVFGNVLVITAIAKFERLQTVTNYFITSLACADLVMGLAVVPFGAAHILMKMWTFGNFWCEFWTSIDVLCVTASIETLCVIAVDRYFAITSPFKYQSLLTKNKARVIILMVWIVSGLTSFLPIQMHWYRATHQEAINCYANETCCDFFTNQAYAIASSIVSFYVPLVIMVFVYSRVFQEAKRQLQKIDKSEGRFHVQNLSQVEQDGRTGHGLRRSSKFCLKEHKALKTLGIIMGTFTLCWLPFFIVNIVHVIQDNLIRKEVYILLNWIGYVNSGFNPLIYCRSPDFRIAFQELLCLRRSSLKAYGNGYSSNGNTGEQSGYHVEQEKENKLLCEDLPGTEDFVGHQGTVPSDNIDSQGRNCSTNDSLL
Procedure, shortened: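 Cells (CHO, stable ADRB2 overexpression) incubated 18-20hr at 37C; compounds added from DMSO; agonist mix (1nM isoproterenol, 100uM IBMX, 25uM Ro-20-1724) added; 0.5hr RT; d2-cAMP and anti-cAMP-cryptate added; 1hr RT; 665/615 nm read.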

[14] = biological target: D(2) dopamine receptor (Homo sapiens) (UniProt P14416); test: Dopamine D2 receptor (DRD2) small molecule antagonists, cell-based qHTS assay (AID 1963595; active = well fitted inhibition curve with a large enough effect in the signal ratio in the repeat runs, with a control signal flat; the % refers to the signal ratio; also: potency is read from the fitted curve at half-maximal effect)
Chain of D(2) dopamine receptor (Homo sapiens) (P14416 whole entry, looked up): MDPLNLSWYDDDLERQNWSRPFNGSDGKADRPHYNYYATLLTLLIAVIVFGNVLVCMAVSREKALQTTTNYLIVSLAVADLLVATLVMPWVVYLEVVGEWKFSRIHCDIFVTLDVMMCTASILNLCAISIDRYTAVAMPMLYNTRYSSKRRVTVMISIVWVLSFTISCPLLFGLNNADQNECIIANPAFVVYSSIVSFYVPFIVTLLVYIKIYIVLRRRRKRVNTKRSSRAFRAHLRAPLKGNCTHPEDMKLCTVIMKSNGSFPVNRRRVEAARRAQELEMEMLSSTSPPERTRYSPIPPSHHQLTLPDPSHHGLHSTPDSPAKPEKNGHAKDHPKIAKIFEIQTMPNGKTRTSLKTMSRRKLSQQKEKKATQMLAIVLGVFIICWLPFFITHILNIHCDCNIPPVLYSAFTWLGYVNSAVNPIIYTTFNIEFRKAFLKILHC
Procedure, shortened: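 Human DRD2 antagonist qHTS measuring cAMP by HTRF. The cells are exposed to compound for 10 min, then to NKH477 (200 nM) and quinpirole (12 nM) for 30 min at RT, with Ro20-1724 (0.1 mM) present throughout.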

[15] = p53 small molecule agonists, cell-based qHTS assay (AID 1963582; active = well fitted activation curve with a large enough effect in the signal ratio in the repeat runs, not every such curve was filed as active; the % refers to the signal ratio)
Procedure, shortened: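 p53RE-bla reporter cells, compounds added in DMSO after 5 h plating, incubated 16 h at 37 C. Beta-lactamase read via 2 h room-temperature LiveBLAzer B/G FRET substrate, fluorescence intensity.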

[16] = biological target: D(2) dopamine receptor (Homo sapiens) (UniProt P14416); test: Dopamine D2 receptor (DRD2) small molecule agonists, cell-based qHTS assay (AID 1963594); also: nearly all actives have a fitted effect of over 35% in size
Procedure, shortened: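 HEK293 cells stably expressing DRD2 were cultured 24 h at 37 C, then given Ro20-1724 (0.1 mM final) and compounds for 10 min at room temperature. NKH477 (200nM) was then added for 30 min. cAMP was read by HTRF.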

[17] = p53 small molecule agonists, cell-based qHTS assay with human liver microsomes (AID 1963577);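 also: p53 response element beta-lactamase reporter cells with liver microsomes plus NADPH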
Procedure, shortened: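 p53RE-bla cells; 5 h settle, 37 C/5% CO2; cpd + HLM 0.5 mg/mL + NADPH 0.5 mg/mL (final); 16 h 37 C; LiveBLAzer 2 h RT dark; fluorescence readout.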

[18] = p53 small molecule agonists, cell-based qHTS assay with rat liver microsomes (AID 1963578)
Procedure, shortened: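 Rat liver microsome activation: microsomes 0.5 mg/mL, NADPH 0.5 mg/mL final; p53RE-bla cells, 16 h 37 C; LiveBLAzer readout, 2 h RT dark.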

[19] = biological target: Muscarinic acetylcholine receptor M1 (Homo sapiens) (UniProt P11229); test: Cholinergic receptor muscarinic 1 (CHRM1) small molecule antagonists, cell-based qHTS assay (AID 1963588); also: nearly all actives have a fitted effect of over 40% in size
Procedure, shortened: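 CHRM1-CHO calcium-flux assay, antagonist mode. Cells were seeded 18 h, dye-loaded 1 h at 37 C and given compound for 5 min at RT, then acetylcholine was added at 50nM. FDSS fluorescence was read 3 min; 15 concentrations, three runs.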

[20] = biological target: Beta-2 adrenergic receptor (Homo sapiens) (UniProt P07550); test: Adrenergic beta2 receptor (ADRB2) small molecule agonists, cell-based qHTS assay (AID 1963593);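 also: CHO cells stably overexpressing human ADRB2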
Procedure, shortened: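 CHO cells stably over-expressing ADRB2 were plated overnight at 37C, then dosed with compounds plus a stimulation mix containing 100uM IBMX and 25uM Ro-20-1724 for 0.5hr at room temperature. cAMP was measured by HTRF competition, 1hr.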

Measured: Potency

CCOP(=S)(Oc1ccc([N+](=O)[O-])cc1)c1ccccc1 (stereo not drawn)
not listed: [15] | [16] | [17] | [18] | [19] | [20]
inactive: all other assays above

C[C@@H]1C[C@@H]([C@H](O)CC2CC(=O)NC(=O)C2)C(=O)[C@@H](C)C1
active: [12] 8.58 µM and 8.3 µM and 2.66 µM
not listed: [8] | [9] | [10] | [13] | [17] | [18] | [19] | [20]
inactive: all other assays above

CCCCC(O)(Cn1cncn1)c1ccc(Cl)cc1Cl (stereo not drawn)
inactive: [1] | [3] | [4] | [17] | [18] | [5] | [7] | [8] | [19] | [10] | [16]

Oc1ccc(C2(c3ccc(O)cc3)CCCCC2)cc1
active: [5] 43.3 µM
not listed: [2] | [7] | [10] | [12] | [13] | [15] | [20]
inactive: all other assays above

ClC1=C(Cl)C2(Cl)C(CBr)CC1(Cl)C2(Cl)Cl (stereo not drawn)
not listed: [2] | [4] | [9] | [10]
inactive: all other assays above

CC(=O)[O][Pb]([c]1ccccc1)([c]1ccccc1)[c]1ccccc1
inactive: [3] | [17] | [18] | [8]
active: [1] 0.864 µM | [2] 30.9 µM | [5] 4.08 µM | [6] 8.14 µM | [7] 16.2 µM | [14] 4.33 µM

O=C1NCN(c2ccccc2)C12CCN(CCCOc1ccc(F)cc1)CC2
inactive: [1] | [18] | [6] | [11]
active: [2] 9.52 µM | [4] 10.7 µM | [10] 4.77 µM | [13] 5.96 µM | [14] 0.106 µM

CC(C)(C)c1cc([N+](=O)[O-])cc(C(C)(C)C)c1O
active: [1] 34.4 µM
not listed: [4] | [11] | [12] | [13] | [15] | [16] | [19]
inactive: all other assays above
